# Bioassay records (PubChem BioAssay)
# In the library only some 2.2% were active in any assay of this set; here they are far more common.
# IEC-6 tox: cytotoxicity in IEC-6 intestinal epithelial cells, primary screen, cytotoxicity control for KLF5 inhibitor project, cell-based, luminescence. IEC-6 cytotoxicity, luminescence viability. inhibition, % at 5 µM. 0.78% of 290,000 active. AID 1825, 2009; in the data active means inhibition above about 22%;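 further: 0% = plate median of test compound wells and 100% = cytotoxic reference compound wells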
# BaF3 parental: parental Ba/F3 cell viability inhibition, counter-screen for JAK2V617F inhibitor project, murine pro-B, CellTiter-Glo luminescence; CellTiter-Glo ATP luminescence; inhibition, % at 5.6 µM; 1.1% of 220,000 active;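 active means inhibition above a per-campaign cutoff, the mean inhibition of all tested compounds plus 3 SD, cut at about 27% in these data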;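 further: 0% = DMSO wells and 100% = JAK Inhibitor I control wells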
# APP transl inh: inhibitors of APP translation via 5'UTR reporter, primary screen, APP 5'UTR luciferase, SH-SY5Y cells | SH-SY5Y APP 5'UTR-luciferase reporter, luminescence | inhibition, % at 2 µM | 0.82% of 190,000 active | AID 1285, 2008;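 active means inhibition above a set limit, derived from the sample mean plus 3 SD, cut at about 45% in these data; inconclusive means one replicate passes the limit while the other fails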
# KLF5 inh: KLF5 expression inhibitors, primary screen, DLD-1 cells, luminescence. DLD-1 KLF5 promoter-luciferase reporter. inhibition, % at 5 µM. 0.23% of 290,000 active;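 active means inhibition above a per-plate limit of that plate's mean compound inhibition plus 3 SD, cut at about 60% in these data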;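 further: 0% = DMSO wells and 100% = LY294002 at 200 µM; higher means less KLF5 promoter-driven luciferase light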
# aSyn 5UTR inh: MLPCN primary screen, SNCA 5' untranslated region | alpha-synuclein 5'UTR reporter, inhibitor activity | inhibition, % (tested at 7.5 µM) | 0.82% of 300,000 active; in the data active means inhibition above about 60%; inconclusive means no clear call, values can overlap the other calls;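 further: H4 neuroglioblastoma cells stably carrying SNCA 5'UTR luciferase fusion; 0% = DMSO wells and 100% = positive control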
# Ba/F3 V617F tox: reduced viability of JAK2V617F-dependent Ba/F3 cells, primary screen, JAK2V617F inhibitor project, cell-based, Ba/F3 EpoR-JAK2V617F, luminescence | ATP luminescence | inhibition, % at 5.6 µM | 1.1% of 220,000 active | AID 1446, 2008;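 active means inhibition above the campaign mean plus 3 SD over all tested compounds, cut at about 24% in these data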;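 further: cytokine-independent growth of Ba/F3 cells driven by EpoR plus mutant JAK2; 0% = DMSO-treated cells and 100% = JAK inhibitor I control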
# * hit, by the source's call; ? = inconclusive; nt = no result shown.
SMILES,IEC-6 tox,BaF3 parental,APP transl inh,KLF5 inh,aSyn 5UTR inh,Ba/F3 V617F tox
Cc1ccc(C(=O)N/C(=C\c2ccc(-c3ccc(Cl)cc3)o2)C(=O)NCCCN(C)C)cc1,44*,104*,2,-23,?,16
C/C(=N\Nc1cc(C)nc(-c2ccccc2O)n1)c1ccccc1,3,2,18,-54,-65,-4
CCOc1ccc(Oc2ccccc2NC(=O)CN2C(=O)NC3(CCCC3)C2=O)cc1,nt,nt,nt,nt,-9,nt
CCn1c(CC(=O)Nc2ccc(F)cc2)nnc1SCC(=O)N1CCOCC1,3,nt,nt,-28,-5,nt
CCCOc1ccc(-c2nnc(-c3ccco3)o2)cc1,-1,2,-104,-69,65*,-2
Cc1ccc(OCC(=O)N/N=C\c2cn(Cc3ccccc3)c3ccccc23)cc1C,-7,2,-20,3,76*,-4
Cc1cc(C)nc(Sc2ncnc(N)c2[N+](=O)[O-])n1,1,-2,8,-26,0,-2
CC(C)c1ccc(NC(=O)CN2CCN(C(=O)C3CCCO3)CC2)cc1 (stereo not given),-3,nt,nt,-32,-2,nt
CC(C)(C)c1cc(CCC(=O)NNC(=S)NC(=O)c2ccccc2)cc(C(C)(C)C)c1O,2,7,44,-16,66*,-1
CCc1noc(C)c1C(=O)N(CCC(C)C)c1c(N)n(Cc2ccccc2)c(=O)[nH]c1=O,nt,nt,nt,nt,3,nt
CC1CCc2nc(NC(=O)C3COc4ccccc4O3)sc2C1 (stereo not given),3,10,-168,-26,63*,2
Cc1ccc(C(=O)Nc2ncc3c(Cl)cccc3n2)cc1,12,13,-141,-52,65*,16
O=C(Nc1c(C(=O)N2CCCCC2)cnn1-c1ccccc1)c1ccccc1F,-7,nt,nt,-6,-2,nt
CCC(=O)Nc1nc2ccccc2n1Cc1ccccc1Cl,20,1,nt,-17,72*,-3
CN(C(=O)c1ccc2c(c1)OCO2)C1CCS(=O)(=O)C1 (stereo not given),nt,nt,nt,nt,4,nt
CCn1c(=O)cc(OCC(=O)N2CCN(c3ccc(F)cc3)CC2)c2ccccc21,9,4,5,-31,-1,0
CCOC(=O)C1=C(C)N=C(SC)N(C)C1c1ccccc1 (stereo not given),-1,7,14,-6,2,-2
COc1cccc2c1C(=O)c1c(O)c3c(c(O)c1C2=O)C[C@@](O)(C(=O)CO)C[C@@H]3O[C@H]1C[C@H](N)[C@H](O)[C@H](C)O1,94*,101*,95*,42,109*,102*
CCN1CCN(S(=O)(=O)Cc2ccccc2Cl)CC1,1,nt,nt,5,-6,nt
COc1cc(CSc2nnnn2-c2ccc(C)cc2)cc(OC)c1OC,3,53*,-7,-18,15,35*
COc1ccc(NC(=S)Nc2ccc(Oc3ccccc3)cc2)cc1,-5,8,-21,-44,36,-2
COc1ccccc1/C=C/C(=O)OC(C)CN1CCCCC1 (stereo not given),1,nt,nt,-18,9,nt
COc1cc(/C=C/c2ccc3c(Br)cc(Br)c(O)c3n2)ccc1O,1,1,nt,17,65*,-5
CCn1nc(CC(C)C)cc1C(=O)N1CCCC(Nc2ccc(OC)cc2)C1 (stereo not given),-2,nt,nt,-12,-1,nt
CC1Cc2ccccc2N1S(=O)(=O)c1cccc(C(=O)NCCCO)c1 (stereo not given),2,2,-6,-19,6,0
SMILES,IEC-6 tox,BaF3 parental,APP transl inh,KLF5 inh,aSyn 5UTR inh,Ba/F3 V617F tox
CSc1ncc(Cl)c(C(=O)Nc2ccc(C)c(C)c2)n1,2,nt,nt,-8,16,nt
O=C(Nc1cccc(-c2cn3cccnc3n2)c1)c1ccco1,-1,1,14,-14,-31,-3
CC1CCN(c2ccc(-c3ccc(NC(=O)C(F)(F)F)cc3)nn2)CC1,11,nt,nt,40,71*,nt
COc1ccccc1NC(=O)Cn1nnc(C(=O)Nc2ccccc2)c1N,-2,94*,8,-22,-9,1
CC(C)(C)c1ccc(Oc2ccc(NC(=O)c3ccco3)cn2)cc1,13,72*,nt,-32,-11,80*
Cc1ccccc1NC(=O)NNC(=O)COc1ccc2ccccc2c1,-2,nt,nt,-21,-4,nt
Cc1onc(-c2ccccc2Cl)c1C(=O)OCN1C(=O)c2ccccc2C1=O,6,95*,-1,-30,3,4
O=C(COC(=O)CN1C(=O)c2ccccc2C1=O)Nc1ccc(S(=O)(=O)N2CCCC2)cc1,1,2,50*,-19,-11,-2
COc1cccc(Nc2ncnc3onc(-c4ccccc4OC)c23)c1,6,nt,nt,-19,21,nt
CCCCOc1cccc(/C=C(\C#N)C(=O)NC2CC2)c1,5,nt,nt,-13,-9,nt
Cc1cccnc1NC(=O)c1ccc(Cl)c(S(=O)(=O)N2CCCCCC2)c1,1,nt,nt,-11,-7,nt
COc1ccc(N2CCN(Cc3cc(=O)oc4cc(-c5ccccc5)c(O)cc34)CC2)cc1,-2,6,31,2,73*,1
COc1ccc(C(=O)Nc2cccc(OC)c2)cc1,1,1,-134,-128,4,0
CCOc1ccc(N2CC(=O)N(c3ccc(OCC)cc3)CC2=O)cc1,0,93*,3,17,9,-1
Cc1c(C(C)C)c(=O)n(-c2ccc(S(=O)(=O)NC3CCCCC3)cc2)n1C,5,41*,12,-4,14,37*
CCCOc1ccc2[nH]c(C(=O)N/N=C/c3cc(OC)c(OC)c(OC)c3)cc2c1,-13,nt,nt,-43,-26,nt
N#CC(C#N)=C(Nc1ccc(F)cc1)SCc1cccc(F)c1,34*,67*,4,34,24,55*
N#Cc1ccccc1COc1ccc(/C=C/C(=O)O)cc1,0,5,60*,-2,71*,8
O=C1c2cccc3c(Cl)ccc(c23)C(=O)N1O,22*,5,-6,-2,10,-2
Clc1ccc(-c2c[n+](Cc3cccc(Cl)c3)c3n2CCC3)cc1,0,64*,-10,-20,-15,77*
Cc1onc(-c2ccccc2)c1C(=O)NC(=S)NNC(=O)c1ccccc1O,1,84*,-8,22,63*,101*
CCc1ccc(-c2nc(CSCC(=O)NCc3ccco3)c(C)o2)cc1,0,5,47*,42,77*,2
CCOc1ccccc1C1CC(=O)Nc2cc(OC)c(OC)c(OC)c21 (stereo not given),-4,2,-5,-49,27,-1
CC(OC(=O)CNC(=O)c1ccc(Cl)c(Cl)c1)C(=O)N1CCOCC1 (stereo not given),nt,nt,nt,nt,-10,nt
CCc1ccc2nc(NC(=O)Cn3cnc4ccccc4c3=O)sc2c1,2,39*,-15,-24,-59,33*
CCOc1ccc(Br)cc1CC(=O)O,-1,2,-5,-15,4,4
CN(C(=O)COc1ccccc1C(=O)NCCOc1ccccc1)c1ccccc1,7,36*,13,-15,-20,11
Nc1nc(Cl)cc(N2CCC(c3cc(-c4ccc(Cl)cc4)n[nH]3)CC2)n1,20,45*,28,14,43,47*
C=CCN(CC=C)Cc1c(O)ccc2c(=O)c(-c3ccccc3)coc12,-3,nt,nt,-18,4,nt
